According to PubChem BioAssay (EPA / NIEHS):
The source made the active and inactive calls. Rule for the calls: active = hit-call score of the fitted dose curve at least 0.9, where 1 is the maximum; inactive = score below 0.9.

Legend:
[1] = ATG_E_Box_CIS: Attagene CIS-FACTORIAL HepG2 Assay for human Enhancer Box (E-box) (AID 2282936); conditions: HepG2 E-box cis-reporter transcription, actives raise or lower the signal
Procedure, shortened: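 First, HepG2 cells receive multiple cis-regulated reporter constructs by transient transfection. Next, chemicals are applied for 24 h. Finally, reporter mRNA is quantified via RT-PCR and capillary electrophoresis, with DMSO as baseline.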

[2] = ATG_M_61_CIS: Attagene CIS-FACTORIAL HepG2 Assay for M61 Transcription Factor (Internal Marker) (AID 2282937); conditions: HepG2 Attagene CIS-FACTORIAL M61 internal marker reporter; actives raise or lower the signal
Procedure, shortened: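 Background-control endpoint: HepG2 cells with cis-regulated reporter constructs, 24 h exposure, reporter mRNA detected via fluorescent primer extension and capillary electrophoresis; values from bidirectional fitting with DMSO baseline.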

[3] = ATG_EGR_CIS: Attagene CIS-FACTORIAL HepG2 Assay for human Early Growth Response 1 (EGR1) (AID 2282938); conditions: HepG2 Attagene CIS-FACTORIAL EGR reporter mRNA; actives raise or lower the signal
Procedure, shortened: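 Endpoint derived by bidirectional fitting versus DMSO vehicle. Method: cis-promoter reporter units transfected into HepG2, 24 h dosing, RNA isolation, RT-PCR with 6-FAM primer extension and HpaI digestion, then capillary electrophoresis fluorescence detection.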

[4] = ATG_M_19_CIS: Attagene CIS-FACTORIAL HepG2 Assay for M19 Transcription Factor (Internal Marker) (AID 2282939); conditions: HepG2 Attagene CIS-FACTORIAL M19 internal marker reporter; actives raise or lower the signal
Procedure, shortened: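 HepG2, MRTU transient transfection, 24 h dosing. Total RNA → RT-PCR → 6-FAM primer extension → HpaI digest → CE fluorescence. Bidirectional curve fit, DMSO negative control.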

[5] = ATG_Ets_CIS: Attagene CIS-FACTORIAL HepG2 Assay for human Erythroblast Transformation Specific (ETS) (AID 2282941); conditions: HepG2 ETS cis-reporter transcription, actives raise or lower the signal
Procedure, shortened: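 Human HepG2 hepatoma cells were transiently transfected with promoter-driven reporter constructs and treated for 24 hours. Reporter transcripts were quantified by RT-PCR with fluorescent primer extension; bidirectional curve fitting used DMSO as reference.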

[6] = target: Hepatocyte nuclear factor 3-beta (Homo sapiens) (UniProt Q9Y261); experiment: ATG_FoxA2_CIS: Attagene CIS-FACTORIAL HepG2 Assay for human Forkhead box A2 (FOXA2) (AID 2282942); conditions: HepG2 cis-reporter transcription factor activity, 24 h; actives raise or lower the signal
Chain of Hepatocyte nuclear factor 3-beta (Homo sapiens) (Q9Y261 whole entry, looked up): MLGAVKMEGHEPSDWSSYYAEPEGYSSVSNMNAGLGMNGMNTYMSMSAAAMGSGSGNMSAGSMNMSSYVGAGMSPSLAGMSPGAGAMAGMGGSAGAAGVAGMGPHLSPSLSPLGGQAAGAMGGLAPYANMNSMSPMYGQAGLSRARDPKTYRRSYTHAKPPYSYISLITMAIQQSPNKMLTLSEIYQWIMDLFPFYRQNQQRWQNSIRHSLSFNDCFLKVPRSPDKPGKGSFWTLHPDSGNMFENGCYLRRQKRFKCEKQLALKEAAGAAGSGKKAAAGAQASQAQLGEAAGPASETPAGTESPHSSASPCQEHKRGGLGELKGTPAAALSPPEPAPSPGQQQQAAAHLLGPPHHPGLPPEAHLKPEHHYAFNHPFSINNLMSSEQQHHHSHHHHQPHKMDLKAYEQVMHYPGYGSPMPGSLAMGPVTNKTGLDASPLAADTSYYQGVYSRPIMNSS
Procedure, shortened: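 Measured: reporter mRNA induction or loss in HepG2 transiently carrying multiple cis-regulated reporter units, 24 h after dosing. Quantified by RT-PCR plus capillary electrophoresis, normalised to DMSO.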

[7] = ATG_FoxO_CIS: Attagene CIS-FACTORIAL HepG2 Assay for human Forkhead box O (FoxO) (AID 2282943); conditions: HepG2 Attagene cis-reporter, FoxO element, mRNA; actives raise or lower the signal
Procedure, shortened: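 Transfected HepG2 reporter cells exposed to test chemical for 24 h; reporter RNA measured by reverse transcription, PCR and fluorescent capillary electrophoresis; curves fitted for increases and decreases against DMSO.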

[8] = ATG_GATA_CIS: Attagene CIS-FACTORIAL HepG2 Assay for human GATA Binding Protein (AID 2282944); conditions: HepG2 GATA cis-element reporter, Attagene multiplex mRNA; actives raise or lower the signal
Procedure, shortened: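 Cells: HepG2, transiently transfected with cis-regulated reporter transcription units. Exposure: 24 h. Detection: RT-PCR plus capillary electrophoresis of FAM-labeled fragments. Analysis: bidirectional, DMSO as baseline.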

[9] = ATG_GLI_CIS: Attagene CIS-FACTORIAL HepG2 Assay for human Zinc Finger Protein GLI1 (AID 2282945); conditions: HepG2, Attagene cis-factorial reporter mRNA, GLI element; actives raise or lower the signal
Procedure, shortened: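 Transiently transfected HepG2 cells report endogenous transcription factor activity via cis-element-driven reporter units. After 24 h compound exposure, reporter mRNA was measured by RT-PCR with capillary electrophoresis; bidirectional fitting against DMSO baseline.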

[10] = ATG_GRE_CIS: Attagene CIS-FACTORIAL HepG2 Assay for human Glucocorticoid Response Elements (GRE) (AID 2282947); conditions: HepG2 GRE cis-reporter, Attagene multiplex mRNA; actives raise or lower the signal
Procedure, shortened: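 Endogenous transcription factor activity is read through cis-element reporter constructs transiently transfected into HepG2 cells. After 24 h treatment, labelled RT-PCR products are resolved by capillary electrophoresis; DMSO sets baseline for bidirectional curve fitting.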

[11] = ATG_ISRE_CIS: Attagene CIS-FACTORIAL HepG2 Assay for human Interferon Regulatory Factor 1 (IRF1) binding to an Interferon-Stimulated Response Element (ISRE) (AID 2282948); conditions: HepG2 ISRE cis-reporter (Attagene), mRNA transcription readout; actives raise or lower the signal
Procedure, shortened: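 Cell-based cis-reporter assay; HepG2; 24 h exposure; reporter mRNA by RT-PCR plus capillary electrophoresis fluorescence; activity in either direction scored relative to DMSO.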

[12] = ATG_M_32_CIS: Attagene CIS-FACTORIAL HepG2 Assay for M32 Transcription Factor (Internal Marker) (AID 2282949); conditions: HepG2 Attagene cis-factorial M32 reporter, mRNA; actives raise or lower the signal;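 note: background control marker of the multiplexed CIS panel rather than a real target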
Procedure, shortened: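 Internal background marker read-out: RT-PCR/capillary electrophoresis fluorescence of reporter transcripts from transiently transfected HepG2 cells after 24 h chemical exposure. Activity fitted bidirectionally relative to DMSO negative control.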

[13] = ATG_M_06_CIS: Attagene CIS-FACTORIAL HepG2 Assay for M06 Transcription Factor (Internal Marker) (AID 2282950); conditions: HepG2 Attagene CIS-FACTORIAL M06 internal marker reporter; actives raise or lower the signal
Procedure, shortened: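 Measured 24 h post-dosing in transiently transfected HepG2 cells, this internal-marker endpoint reports reporter mRNA via RT-PCR with fluorescent primer extension and capillary electrophoresis. DMSO served as negative control and baseline for bidirectional fitting.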

[14] = target: Hepatocyte nuclear factor 6 (Homo sapiens) (UniProt Q9UBC0); experiment: ATG_HNF6_CIS: Attagene CIS-FACTORIAL HepG2 Assay for human Hepatocyte Nuclear Factor 6 (HNF6) (AID 2282952); conditions: HepG2 Attagene cis-factorial HNF6 reporter transcription; actives raise or lower the signal
Chain of Hepatocyte nuclear factor 6 (Homo sapiens) (Q9UBC0 whole entry, looked up, the tested form may be a part): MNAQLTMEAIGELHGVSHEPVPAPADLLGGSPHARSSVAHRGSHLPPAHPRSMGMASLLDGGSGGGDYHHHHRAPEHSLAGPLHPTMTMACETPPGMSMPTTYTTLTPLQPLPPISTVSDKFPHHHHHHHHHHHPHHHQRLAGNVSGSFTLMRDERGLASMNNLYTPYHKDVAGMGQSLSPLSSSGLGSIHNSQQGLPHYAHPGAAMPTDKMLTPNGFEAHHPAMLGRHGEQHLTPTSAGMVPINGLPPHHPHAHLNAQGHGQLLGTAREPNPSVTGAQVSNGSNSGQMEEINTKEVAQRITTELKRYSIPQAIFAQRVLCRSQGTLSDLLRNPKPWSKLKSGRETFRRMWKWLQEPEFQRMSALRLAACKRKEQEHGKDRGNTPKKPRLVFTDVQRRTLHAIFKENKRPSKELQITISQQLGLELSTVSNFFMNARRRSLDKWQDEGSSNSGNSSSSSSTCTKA
Procedure, shortened: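 Reporter mRNA induction or loss in HepG2 after 24 h exposure; transient cis-MRTU transfection; fragments quantified by capillary electrophoresis; bidirectional analysis, DMSO as negative control.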

[15] = target: Heat shock factor protein 1 (Homo sapiens) (UniProt Q00613); experiment: ATG_HSE_CIS: Attagene CIS-FACTORIAL HepG2 Assay for human Heat Shock Transcription Factor 1 (HSE) (AID 2282953); conditions: HepG2 HSE cis-reporter, Attagene RNA transcription; actives raise or lower the signal
Chain of Heat shock factor protein 1 (Homo sapiens) (Q00613 whole entry, looked up): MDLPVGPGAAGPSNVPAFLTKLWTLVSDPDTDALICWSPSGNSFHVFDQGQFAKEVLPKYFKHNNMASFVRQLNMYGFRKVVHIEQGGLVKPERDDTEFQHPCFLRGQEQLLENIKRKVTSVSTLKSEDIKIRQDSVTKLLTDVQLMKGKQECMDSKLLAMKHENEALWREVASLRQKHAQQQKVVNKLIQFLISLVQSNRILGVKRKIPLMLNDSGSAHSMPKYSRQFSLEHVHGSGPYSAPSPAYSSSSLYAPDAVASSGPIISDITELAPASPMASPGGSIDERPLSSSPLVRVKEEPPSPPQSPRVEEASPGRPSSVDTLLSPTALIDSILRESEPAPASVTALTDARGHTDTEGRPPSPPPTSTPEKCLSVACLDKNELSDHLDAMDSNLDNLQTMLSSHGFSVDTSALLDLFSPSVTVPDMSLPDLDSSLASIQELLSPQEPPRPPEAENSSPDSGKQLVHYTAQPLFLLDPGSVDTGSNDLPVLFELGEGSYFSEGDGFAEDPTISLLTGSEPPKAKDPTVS
Procedure, shortened: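 Reporter mRNA induction in HepG2 is measured 24 h after dosing, using transiently transfected multiplexed cis-regulated reporter units. Signal comes from capillary electrophoresis of labelled RT-PCR products, with DMSO as negative control.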

[16] = ATG_MRE_CIS: Attagene CIS-FACTORIAL HepG2 Assay for human Metal Responsive Element (MRE) (AID 2282954); conditions: HepG2 MRE cis-reporter transcription, Attagene multiplex; actives raise or lower the signal
Procedure, shortened: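 Fluorescent reporter fragments separated by capillary electrophoresis give mRNA induction for the MRE unit after 24 h treatment of transfected HepG2 cells. Endogenous transcription-factor activity is read; DMSO serves as negative control and baseline.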

[17] = target: Paired box protein Pax-6 (Homo sapiens) (UniProt P26367); experiment: ATG_Pax6_CIS: Attagene CIS-FACTORIAL HepG2 Assay for human Paired Box 6 (PAX6) (AID 2282956); conditions: HepG2 CIS-FACTORIAL PAX6 reporter transcription, RNA readout; actives raise or lower the signal
Chain of Paired box protein Pax-6 (Homo sapiens) (P26367 whole entry, looked up): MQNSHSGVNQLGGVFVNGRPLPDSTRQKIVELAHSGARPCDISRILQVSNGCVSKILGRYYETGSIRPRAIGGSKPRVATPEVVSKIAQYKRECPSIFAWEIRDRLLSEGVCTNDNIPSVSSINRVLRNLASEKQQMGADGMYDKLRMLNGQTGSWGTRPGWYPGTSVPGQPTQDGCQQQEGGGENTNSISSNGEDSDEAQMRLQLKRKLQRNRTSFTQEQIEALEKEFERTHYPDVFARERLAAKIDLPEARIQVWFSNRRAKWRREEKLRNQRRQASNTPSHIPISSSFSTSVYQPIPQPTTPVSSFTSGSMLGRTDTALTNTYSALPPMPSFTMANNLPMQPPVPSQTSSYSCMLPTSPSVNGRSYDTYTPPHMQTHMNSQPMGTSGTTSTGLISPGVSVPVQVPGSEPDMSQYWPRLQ
Procedure, shortened: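 Multiplexed cis-reporter HepG2 system; 24 h treatment; reporter mRNA read by RT-PCR/CE fluorescence; bidirectional fit vs DMSO.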

[18] = target: Hypoxia-inducible factor 1-alpha (Homo sapiens) (UniProt Q16665); experiment: ATG_HIF1a_CIS: Attagene CIS-FACTORIAL HepG2 Assay for human Hypoxia Inducible Factor 1 (HIF1A) (AID 2282951); conditions: HepG2 Attagene cis-factorial HIF1a reporter transcription; actives raise or lower the signal
Chain of Hypoxia-inducible factor 1-alpha (Homo sapiens) (Q16665 whole entry, looked up): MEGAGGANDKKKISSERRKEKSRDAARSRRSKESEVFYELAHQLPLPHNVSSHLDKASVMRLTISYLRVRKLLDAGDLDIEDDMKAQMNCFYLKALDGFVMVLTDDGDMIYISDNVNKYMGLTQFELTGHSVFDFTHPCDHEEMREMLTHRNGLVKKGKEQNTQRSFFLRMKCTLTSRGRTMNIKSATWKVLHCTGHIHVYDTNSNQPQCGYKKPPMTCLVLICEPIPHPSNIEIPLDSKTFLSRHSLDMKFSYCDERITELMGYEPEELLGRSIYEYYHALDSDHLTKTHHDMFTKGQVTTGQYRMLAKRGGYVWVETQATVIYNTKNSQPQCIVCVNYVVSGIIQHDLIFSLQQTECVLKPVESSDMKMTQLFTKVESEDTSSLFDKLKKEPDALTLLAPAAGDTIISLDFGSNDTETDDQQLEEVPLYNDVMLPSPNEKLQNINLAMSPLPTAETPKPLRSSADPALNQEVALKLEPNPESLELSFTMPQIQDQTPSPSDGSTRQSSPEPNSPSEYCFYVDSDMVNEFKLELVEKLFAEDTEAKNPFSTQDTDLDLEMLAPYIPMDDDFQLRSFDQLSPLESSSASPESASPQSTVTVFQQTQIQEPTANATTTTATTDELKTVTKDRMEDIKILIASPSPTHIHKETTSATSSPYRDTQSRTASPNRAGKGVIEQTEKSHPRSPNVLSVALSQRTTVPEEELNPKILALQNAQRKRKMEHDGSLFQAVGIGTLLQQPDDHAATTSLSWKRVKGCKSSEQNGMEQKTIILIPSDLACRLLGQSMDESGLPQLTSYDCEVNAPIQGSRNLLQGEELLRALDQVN
Procedure, shortened: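 Dosed 24 h, transfected HepG2 cells yielded total RNA whose reporter transcripts were RT-PCR-amplified and sized by capillary electrophoresis using fluorescent labelling; DMSO defined baseline, with gain and loss of signal both fitted.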

[19] = ATG_PBREM_CIS: Attagene CIS-FACTORIAL HepG2 Assay for human Phenobarbital-responsive Enhancer Module (PBREM) (AID 2282955); conditions: HepG2 PBREM cis-reporter, Attagene multiplexed transcription; actives raise or lower the signal
Procedure, shortened: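 Transfected liver-derived HepG2 cells exposed 24 h; PBREM reporter transcript quantified via RT-PCR and capillary electrophoresis, with activity in either direction referenced to DMSO.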

[20] = target: Bile acid receptor (Homo sapiens) (UniProt Q96RI1); experiment: ATG_IR1_CIS: Attagene CIS-FACTORIAL HepG2 Assay for human Nuclear Receptor Subfamily 1 Group H Member 4 (NR1H4), IR1 submotif (AID 2282946); conditions: IR1 reporter transcription, actives raise or lower the signal
Chain of Bile acid receptor (Homo sapiens) (Q96RI1 whole entry, looked up): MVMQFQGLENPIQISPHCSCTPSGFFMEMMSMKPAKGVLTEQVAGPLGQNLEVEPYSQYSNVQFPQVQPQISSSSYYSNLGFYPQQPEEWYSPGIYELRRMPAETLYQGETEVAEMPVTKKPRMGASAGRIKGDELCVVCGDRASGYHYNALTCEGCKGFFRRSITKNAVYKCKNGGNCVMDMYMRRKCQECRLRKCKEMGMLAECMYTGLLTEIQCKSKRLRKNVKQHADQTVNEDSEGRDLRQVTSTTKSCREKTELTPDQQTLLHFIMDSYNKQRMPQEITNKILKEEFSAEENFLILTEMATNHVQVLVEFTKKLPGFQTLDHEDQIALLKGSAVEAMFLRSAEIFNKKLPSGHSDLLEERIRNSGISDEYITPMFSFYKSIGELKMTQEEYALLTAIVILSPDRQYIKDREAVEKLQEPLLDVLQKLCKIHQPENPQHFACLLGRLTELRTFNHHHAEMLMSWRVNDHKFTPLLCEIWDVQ
Procedure, shortened: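 HepG2 cells transiently transfected with multiple cis-promoter-driven reporter units to measure endogenous transcription factor activity; 24 h exposure. Reporter mRNA read by RT-PCR, FAM labelling, HpaI digestion and capillary electrophoresis. Bidirectional fit versus DMSO.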

Measured: AC50

Brc1ccc(Oc2ccccc2)cc1
active: [11] 100 µM
inactive: [1] | [2] | [3] | [4] | [5] | [6] | [7] | [8] | [9] | [10] | [12] | [13] | [14] | [15] | [16] | [17]

OCCCBr
inactive: [1] | [2] | [3] | [4] | [5] | [6] | [7] | [8] | [9] | [10] | [11] | [12] | [13] | [18] | [14] | [15] | [16] | [19] | [17]

CS(=O)(=O)NC(=O)c1cc(Oc2ccc(C(F)(F)F)cc2Cl)ccc1[N+](=O)[O-]
inactive: [1] | [2] | [3] | [4] | [5] | [6] | [7] | [8] | [9] | [20] | [11] | [12] | [13] | [18] | [14] | [15] | [16] | [19] | [17]

CCCCC(CC)COC(=O)c1ccc(C(=O)OCC(CC)CCCC)c(C(=O)OCC(CC)CCCC)c1 (stereo not drawn)
inactive: [1] | [2] | [3] | [4] | [5] | [6] | [7] | [8] | [9] | [10] | [11] | [12] | [13] | [18] | [14] | [15] | [16] | [19] | [17]

CC(C)N(Cc1ccccc1)C(=O)C(C)(C)C
inactive: [1] | [2] | [3] | [4] | [5] | [6] | [7] | [8] | [9] | [20] | [11] | [12] | [13] | [18] | [14] | [15] | [16] | [19] | [17]

CCCSC(=O)N(CCC)CCC
inactive: [1] | [2] | [3] | [4] | [5] | [6] | [7] | [8] | [9] | [10] | [11] | [12] | [13] | [14] | [15] | [16] | [19] | [17]

c1ccc(C2CO2)cc1 (stereo not drawn)
inactive: [1] | [2] | [3] | [4] | [5] | [6] | [7] | [8] | [9] | [10] | [11] | [12] | [13] | [14] | [15] | [16] | [17]

CCCCCCCCCCCCCN1CC(C)OC(C)C1 (stereo not drawn)
inactive: [1] | [2] | [3] | [4] | [5] | [6] | [7] | [8] | [9] | [10] | [11] | [12] | [13] | [18] | [14] | [15] | [16] | [17]

C1=Cc2cccc3cccc1c23
inactive: [1] | [2] | [3] | [4] | [5] | [6] | [7] | [8] | [9] | [10] | [11] | [12] | [13] | [18] | [14] | [15] | [16] | [19] | [17]

CCN(CC)N=O
inactive: [1] | [2] | [3] | [4] | [5] | [6] | [7] | [8] | [9] | [20] | [11] | [12] | [13] | [14] | [15] | [16] | [17]

CC(O)CCO (stereo not drawn)
inactive: [1] | [2] | [3] | [4] | [5] | [6] | [7] | [8] | [9] | [11] | [12] | [13] | [18] | [14] | [15] | [16] | [19] | [17]

OCCCl
inactive: [1] | [2] | [3] | [4] | [5] | [6] | [8] | [9] | [20] | [10] | [11] | [12] | [13] | [18] | [14] | [15] | [16] | [19] | [17]

N#CC(Br)Br
inactive: [1] | [2] | [3] | [4] | [5] | [6] | [7] | [8] | [9] | [20] | [10] | [11] | [12] | [13] | [14] | [15] | [16] | [19] | [17]
